{"source": "PubChem BioAssay AID2108", "about": "(National Center for Advancing Translational Sciences (NCATS), 2009)", "note": "Inconclusive results are not listed. The source made the active and inactive calls. Calls follow the shape of the dose curve; as a rule, active = well fitted curve in the direction sought with a large enough effect; inconclusive = small, poorly fitted or top-dose-only effect, or effect the other way, or another doubt; inactive = no such curve, though single readings can be large or run the other way.", "data": [{"molecular_target": "Alpha-galactosidase A (Homo sapiens) (UniProt P06280)", "sequence (P06280 32-429 limits assumed)": "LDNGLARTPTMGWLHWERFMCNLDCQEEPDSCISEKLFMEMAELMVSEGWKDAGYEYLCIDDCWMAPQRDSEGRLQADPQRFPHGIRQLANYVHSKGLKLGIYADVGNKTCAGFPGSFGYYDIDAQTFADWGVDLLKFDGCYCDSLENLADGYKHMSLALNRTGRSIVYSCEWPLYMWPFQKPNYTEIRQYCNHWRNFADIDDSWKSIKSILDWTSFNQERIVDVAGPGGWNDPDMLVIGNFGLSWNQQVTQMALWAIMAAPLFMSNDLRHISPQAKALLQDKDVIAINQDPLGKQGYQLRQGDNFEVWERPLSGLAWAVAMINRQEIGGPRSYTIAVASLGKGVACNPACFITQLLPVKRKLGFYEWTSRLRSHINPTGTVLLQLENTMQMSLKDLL", "test": "Confirmation of Inhibitors of Human alpha-Galactosidase Using Spleen Homogenate; also: 0% is about no effect", "settings": "alpha-galactosidase enzyme activity; series mostly up to 56.2 µM; activity change: at the top concentration", "method_in_brief": "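Human spleen homogenate (1 ug) with 1 mM 4-methylumbelliferyl-alpha-D-galactopyranoside in citrate-phosphate pH 5.0, 0.01% Tween-20, 37C 40 min; compounds 0.5 nM–58 uM final. Stopped at pH 10, fluorescence Ex 365/Em 440; AC50 from Hill fits.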", "values": [{"smiles": "O=S(=O)(c1ccc(-c2ccccc2)cc1)N1CCOCC1", "activity change": "11.5% (inactive)"}, {"smiles": "Cc1sc(-c2cc3c(ccc4ccccc43)oc2=O)nc1-c1ccccc1", "activity change": "6.32% (inactive)"}, {"smiles": "O=c1oc2ccc(Cl)cc2cc1-c1nc2c(s1)CCc1ccccc1-2", "activity change": "5.46% (inactive)"}, {"smiles": "O=c1cc(-c2ccccc2)[nH]c2[nH]n(-c3ccccc3)c(=O)c12", "activity change": "0.265% (inactive)"}, {"smiles": "Cc1nnc(SCC(=O)Nc2nsc(-c3ccc(C(C)(C)C)cc3)n2)s1", "activity change": "1.06% [at 23.6 µM] (inactive)"}, {"smiles": "CCOC(=O)Nc1ccc2c(c1)N(C(=O)CN(CC)CC)c1ccccc1CC2", "activity change": "-1.98% (inactive)"}, {"smiles": "CN(CCO)S(=O)(=O)c1ccc2c(c1)C(=NNC(N)=O)c1cc(S(=O)(=O)N(C)CCO)ccc1-2", "activity change": "2.47% (inactive)"}, {"smiles": "O=C1c2cc(S(=O)(=O)N3CCOCC3)ccc2-c2ccc(S(=O)(=O)N3CCOCC3)cc21", "activity change": "11.1% (inactive)"}, {"smiles": "CC1=CC(=C2C=CC(=O)C=C2)C=C(C)N1C", "activity change": "-1.91% [at 23.6 µM] (inactive)"}, {"smiles": "CC/C(=C(\\c1ccccc1)c1ccc(OCCN(C)C)cc1)c1ccccc1", "activity change": "-11.7% [at 287 µM] (inactive)"}, {"smiles": "COc1cccc2cc(-c3nc(-c4ccc(C)cc4)c(C)s3)c(=O)oc12", "activity change": "6.04% (inactive)"}, {"smiles": "C[C@@H](NC(=O)c1nc[nH]c1C(=O)N[C@@H](Cc1ccccc1)C(=O)OC(C)(C)C)c1ccccc1", "activity change": "1.74% (inactive)"}, {"smiles": "O=C(CSc1ncc(C(F)(F)F)cc1Cl)N1CCN(S(=O)(=O)c2ccccc2)CC1", "activity change": "3.43% (inactive)"}, {"smiles": "N#C/C(=C\\c1cc(O)c(O)c(O)c1)C(N)=O", "activity change": "5.7% [at 23.6 µM] (inactive)"}, {"smiles": "CC(=O)N1CCN(c2ccc(NCc3ccc(C)cc3)cc2)CC1", "activity change": "-3.79% (inactive)"}, {"smiles": "O=S(=O)(c1cccnc1)N1CCOCC1", "activity change": "5.38% (inactive)"}, {"smiles": "Nc1nc(C2CC2)c(Sc2sc(N)nc2C2CC2)s1", "activity change": "-1.12% (inactive)"}, {"smiles": "O=S(=O)(c1ccc(F)cc1)N1CCOCC1", "activity change": "2.82% (inactive)"}, {"smiles": "COC(=O)c1ccc(C(=O)OC)c(NC(=S)N2CCOCC2)c1", "activity change": "3.82% [at 23.6 µM] (inactive)"}, {"smiles": "CCN(CC)S(=O)(=O)c1ccc2c(c1)-c1cc(S(=O)(=O)N(CC)CC)ccc1C2=NNC(N)=S", "activity change": "4.6% (inactive)"}]}]}
